A short description of experiment [1]: Viability qHTS for spleen associated tyrosine kinase inhibitor (SYKi) naive MV4-11 cells (AID 1963823). Also: nearly all actives have a fitted effect of over 40% in size. Also: potency is read from the fitted curve at half-maximal effect. Put shortly: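 SYKi-naive MV4-11 AML cells, 500 per well, were exposed to library compounds for 72 hr at 37 C, 5% CO2. Viability was then read by CellTiter-Glo luminescence after 10 min at room temperature.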
Background: qHTS replaces the single test concentration by a dilution series.

Experiment [2] is described as follows: Viability qHTS for spleen associated tyrosine kinase inhibitor (SYKi) drug resistant MV4-11 cells (AID 1963824). Also: nearly all actives have a fitted effect of over 35% in size. Also: potency is read from the fitted curve at half-maximal effect. Put shortly:
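SYK-inhibitor-resistant MV4-11 AML cells were seeded at 500 per well onto compound and cultured 72 hours (37 °C, 5% CO2). CellTiter-Glo was then added, and after 10 min at room temperature, luminescence gave viability.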

The nature of experiment [3]: Cellular viability qHTS for adrenocortical cancer (ACC) cell line SW-13 (AID 1963989). Also: nearly all actives have a fitted effect of over 65% in size. Also: potency is read from the fitted curve at half-maximal effect.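 As to activity (max response): cells grown in serum-free medium with ITS supplement; % is scaled to controls: 0 for no effect and ±100 for the full control effect.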 Particulars: SW-13 ACC cells viability, CellTiter-Glo, 48 h; activity (max response): stronger effect = lower value. Put shortly: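 Viability was read as CellTiter-Glo luminescence after 48 h compound treatment (up to 46 uM final) of SW-13 cells grown serum-free; titration curves were fit with a four-parameter logistic model to give IC50 and efficacy.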

Experiment [4] is described as follows: Cellular viability qHTS for adrenocortical cancer (ACC) cell line NCI-H295R (AID 1963990). Also: nearly all actives have a fitted effect of over 60% in size. Also: potency is read from the fitted curve at half-maximal effect. Put shortly:
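CellTiter-Glo ATP luminescence, read 48 h after compound addition, measured viability of NCI-H295R adrenocortical cells grown serum-free with ITS. Final concentrations spanned up to 46 uM. Data normalized to DMSO and doxorubicin, fitted for IC50 and maximal response.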

Experiment [5] in a line: Quantitative highthroughput screen to assess conditional lethalithy of NOMO1 cells grown in RPMI1640 with untreated serum (RPMI+s) (AID 1963876).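 Also: 100% = DMSO wells and 0% = empty wells without cells; nearly all actives have a fitted effect of over 35% in size.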 Put shortly:
(§1)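 Each medium arm—HPLM with 10% dialyzed FBS, or RPMI1640 with 5 mM glucose and 10% untreated or dialyzed FBS—was screened against an 11-point, 3-fold compound titration for 48 h at 37 °C, with CellTiter-Glo luminescence as endpoint.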

The nature of experiment [6]: Quantitative highthroughput screen to assess conditional lethalithy of SEM cells grown in Human Plasma-Like Medium with dialyzed fetal bovine serum (HPLM+ds) (AID 1963882). Also: nearly all actives have a fitted effect of over 35% in size. Also: potency is read from the fitted curve at half-maximal effect. As to Viability: series mostly up to about 46 µM. Put shortly: as §1
The nature of experiment [7]: Quantitative highthroughput screen to assess conditional lethalithy of P12 Ichikawa cells grown in RPMI1640 with dialyzed fetal bovine serum (RPMI+ds) (AID 1963880).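 Also: 100% = DMSO wells and 0% = empty wells on each plate; nearly all actives have a fitted effect of over 35% in size.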 Particulars: Potency: P12-Ichikawa viability. An outline of the steps: as §1
The nature of experiment [8]: Quantitative highthroughput screen to assess conditional lethalithy of P12 Ichikawa cells grown in RPMI1640 with untreated serum (RPMI+s) (AID 1963881). Particulars: Potency: viability. Put shortly: as §1

Each structure is given as a SMILES string. Values joined by “and” are separate entries in the source; they are usually repeats but may differ in a detail not shown here. Equal values may be shown once. Results filed as inconclusive are left out. Values without a mark were called inactive. Active and inactive are the calls of the source. Calls follow the shape of the dose curve; as a rule, active = well fitted curve in the direction sought with a large enough effect; inconclusive = small, poorly fitted or top-dose-only effect, or another doubt; inactive = no such curve, though single readings can be large; an effect the other way counts as inactive or inconclusive.

For `C[C@]12CC[C@H]3[C@@H](CC[C@@]45O[C@@H]4C(O)=C(C#N)C[C@]35C)[C@@H]1CC[C@@H]2O`, the Potency in experiment [1] was 10.5 µM (active); in experiment [2], 6610 nM (active); in experiment [4], 28200 nM (active). In addition, the activity (max response) in experiment [3] is -12.1%.
Taken in the same sequence, the figures for `O=C1OC(c2ccc(O)c(S(=O)(=O)O)c2)(c2ccc(O)c(S(=O)(=O)O)c2)c2c(Br)c(Br)c(Br)c(Br)c21` were “inactive”, “inactive”, “inactive” and 4.14%.
As to `COc1ccc2c3c1O[C@H]1[C@@H](O)C=C[C@H]4[C@@H](C2)N(C)CC[C@@]341`, the Potency in experiment [1] was 37.8 µM (active); in experiment [2], 30000 nM (active); in experiment [3], 14100 nM (active); in experiment [4] it was 10000 nM (active).
Taken in the same sequence, the figures for `CO/C1=C/C(C)=C\[C@@H](C)[C@@H](O)[C@@H](C)C/C(C)=C\C=C/[C@H](OC)[C@@H]([C@@H](C)[C@@H](O)[C@H](C)[C@@]2(O)C[C@@H](O)[C@H](C)[C@@H](C(C)C)O2)OC1=O` were 0.0221 µM (active), 22.1 nM (active), 245 nM (active) and 43.5 nM (active).
As to `CCC1(c2ccccc2)CCC(=O)NC1=O` (centres undefined), the Potency in experiment [1] is 21.1 µM (active); in experiment [2], 13300 nM (active). Besides, the activity (max response) in experiment [3] was 7.87%. Besides, in experiment [4], the Potency entry is “inactive”.
Consider `CC(C)(O)/C=C\C(=O)[C@](C)(O)[C@H]1[C@H](O)C[C@]2(C)[C@@H]3CC=C4[C@@H](C=C(O)C(=O)C4(C)C)[C@]3(C)C(=O)C[C@@]12C`, for which the Potency was 0.059 µM (active) in experiment [1], 46.8 nM (active) in experiment [2], 562 nM (active) in experiment [3] and 1260 nM (active) in experiment [4].
For the compound `O=C(NC(O)C(Cl)(Cl)Cl)NC(O)C(Cl)(Cl)Cl` (centres undefined), the Potency result in experiment [1], in experiment [2] and in experiment [4] was “inactive” throughout. Moreover, the activity (max response) in experiment [3] is 11.7%.
Regarding `O=C(N/N=C/c1ccc([N+](=O)[O-])o1)c1cc([N+](=O)[O-])cc([N+](=O)[O-])c1O`, the Potency result in experiment [1], in experiment [2] and in experiment [4] was “inactive” each time. For the same compound, the activity (max response) in experiment [3] is -8.68%.
Take `C/C=C(/C)C(=O)O[C@H]1C(C)=C2[C@H]([C@@H]1OC(=O)CCCCCCC)[C@@](C)(OC(C)=O)C[C@H](OC(=O)CCC)[C@@]1(O)[C@H]2OC(=O)[C@@]1(C)O`: the Potency was 25.9 nM (active) and 20.9 nM (active) in experiment [1]; 18.4 nM (active) and 3.7 nM (active) in experiment [2]; 44.7 nM (active) in experiment [3]; 1780 nM (active) in experiment [4].
In the case of `CC(C)(C)c1ccc(O)cc1`, the Potency result in experiment [1], in experiment [2] and in experiment [4] was “inactive” each time. In addition, in experiment [3], the activity (max response) is 9.89%.
As for `C[C@H](N)C(=O)c1ccccc1`, the Potency result in experiment [1], in experiment [2] and in experiment [4] was “inactive” in each case. In addition, the activity (max response) in experiment [3] was -8.86%.
As to `Cc1ncc(CNC(=O)N(CCCl)N=O)c(N)n1`, the Potency result in experiment [1], in experiment [2] and in experiment [4] was “inactive” each time. For the same compound, the activity (max response) in experiment [3] is 2.91%.
As to `O=P1(NCCCl)OCCCN1CCCl` (centres undefined), the Potency result in experiment [5] is “inactive”. Also, the Potency in experiment [6] is 18700 nM (active).
In the case of `CN1CCN(C(=O)O[C@H]2c3nccnc3C(=O)N2c2ccc(Cl)cn2)CC1`, the Potency result in experiment [7] and in experiment [8] was “inactive” in each case.
As for `O=C(Oc1ccc([N+](=O)[O-])cc1)N1CCC(C(O)(c2ccc3c(c2)OCO3)c2ccc3c(c2)OCO3)CC1`, the Potency entry in experiment [7], in experiment [8] and in experiment [6] was “inactive” throughout.
For `O=C1NC(=O)c2c1c1c3ccccc3[nH]c1c1[nH]c3ccccc3c21`, the Potency in experiment [2] was 51.7 nM (active).
As for `CN1C2CCC(C)(C)C1CC(OC(=O)C(O)(c1cccs1)c1cccs1)C2` (centres undefined), the Potency result in experiment [1] and in experiment [4] was “inactive” each time. Besides, the activity (max response) in experiment [3] was -3.56%.
Turning to `CC1=C[C@H]2O[C@@H]3[C@H](O)[C@@H](O)[C@](C)([C@@]2(CO)C[C@@H]1O)[C@]31CO1`, the Potency in experiment [2] is 731 nM (active).
The same measure, in the same setting: the value for `CC(=O)OC[C@]12C[C@H](O)C(C)=C[C@H]1O[C@@H]1[C@H](O)[C@@H](O)[C@@]2(C)[C@]12CO2` was 805 nM (active).
For the compound `c1ccc(C2CC2)c(OCC2=NCCN2)c1`, the Potency result in experiment [1] and in experiment [4] was “inactive” in each case. Further, in experiment [3], the activity (max response) is -5.68%.
On to `C[N+]1(CCC(C(N)=O)(c2ccccc2)c2ccccc2)CCCCC1`, for which the Potency result in experiment [1] and in experiment [4] was “inactive” in each case. Also, the activity (max response) in experiment [3] was 8.34%.
`C[C@]12CC[C@H](O[C@@H]3O[C@H](CO)[C@@H](O)[C@H](O)[C@H]3O)CC1CC[C@@H]1C2CC[C@]2(C)[C@@H](C3=CC(=O)OC3)CC[C@]12O` (some centres undefined): the Potency in experiment [2] was 1780 nM (active).
Consider `CO[C@]12CC[C@@]3(C[C@@H]1[C@](C)(O)C(C)(C)C)[C@@H]1Cc4ccc(O)c5c4[C@@]3(CCN1CC1CC1)[C@H]2O5`, for which the Potency in experiment [1] was 21.5 µM (active); in experiment [3], 6310 nM (active); in experiment [4] it was 3980 nM (active).
`CNC(=O)Oc1cccc2ccccc12`: the Potency result in experiment [1] and in experiment [4] was “inactive” in each case. Also, in experiment [3], the activity (max response) is -8.24%.
With `CN1CCC(N(Cc2ccccc2)c2ccccc2)CC1`, the Potency result in experiment [1] and in experiment [4] was “inactive” throughout.
Take `CCN(CC)C(=O)N[C@@H]1C=C2c3cccc4[nH]cc(c34)C[C@@H]2N(C)C1`: the Potency result in experiment [1] and in experiment [4] was “inactive” each time. For the same compound, the activity (max response) in experiment [3] was 5.3%.

The values above are taken from PubChem BioAssay (NCATS).
